Compound activity deposited in PubChem by several laboratories.
In the library only some 3.8% were active in any assay of this set; here they are far more common.
PAFAH1B3 inh – PAFAH1B3 enzyme inhibitors, primary screen, biochemical, fluorescence polarization, human; Platelet-activating factor acetylhydrolase IB subunit alpha1 (Homo sapiens), Q15102; recombinant PAFAH1B3, FP-rhodamine probe; inhibition, % at 3.39 µM; hit rate 0.28% among 340,000; AID 492972, 2010;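 active = inhibition above the screen-wide average of all tested compounds plus 3 SD, cut at about 25% in these data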;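 note: 0% = enzyme with DMSO only and 100% = wells lacking PAFAH1B3 protein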
PAFAH1B2 FP inh – PAFAH1B2 enzyme inhibitors, primary screen, biochemical, fluorescence polarization, human | recombinant PAFAH1B2, FP-rhodamine activity probe | inhibition, % at 3.39 µM | hit rate 1.2% among 340,000 | AID 492953, 2010;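 active = inhibition above the mean of all tested compounds plus 3 SD, cut at about 24% in these data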;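 note: 0% = enzyme with DMSO and 100% = wells lacking PAFAH1B2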
Target sequence (P68402 whole entry, looked up): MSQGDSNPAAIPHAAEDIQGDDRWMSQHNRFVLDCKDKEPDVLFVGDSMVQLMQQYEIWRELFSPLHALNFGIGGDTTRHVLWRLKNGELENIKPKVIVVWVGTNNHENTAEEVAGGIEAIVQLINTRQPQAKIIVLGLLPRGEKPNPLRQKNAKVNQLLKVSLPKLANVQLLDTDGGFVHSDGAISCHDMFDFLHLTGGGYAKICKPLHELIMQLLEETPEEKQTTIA
pPAFAH FP inh – pPAFAH enzyme inhibitors, primary screen, biochemical, fluorescence polarization, human | recombinant pPAFAH, FP-rhodamine probe fluorescence polarization | Platelet-activating factor acetylhydrolase (Homo sapiens), Q13093 | hit rate 1.5% among 330,000 | inhibition, % at 3.39 µM | AID 463082, 2010;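 active = inhibition above the mean inhibition across the screen plus 3 SD, cut at about 25% in these data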;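 note: inhibitors block binding of the rhodamine activity-based probe so polarization drops; 0% = enzyme with DMSO and 100% = wells lacking pPAFAH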
Target sequence (Q13093 whole entry, looked up): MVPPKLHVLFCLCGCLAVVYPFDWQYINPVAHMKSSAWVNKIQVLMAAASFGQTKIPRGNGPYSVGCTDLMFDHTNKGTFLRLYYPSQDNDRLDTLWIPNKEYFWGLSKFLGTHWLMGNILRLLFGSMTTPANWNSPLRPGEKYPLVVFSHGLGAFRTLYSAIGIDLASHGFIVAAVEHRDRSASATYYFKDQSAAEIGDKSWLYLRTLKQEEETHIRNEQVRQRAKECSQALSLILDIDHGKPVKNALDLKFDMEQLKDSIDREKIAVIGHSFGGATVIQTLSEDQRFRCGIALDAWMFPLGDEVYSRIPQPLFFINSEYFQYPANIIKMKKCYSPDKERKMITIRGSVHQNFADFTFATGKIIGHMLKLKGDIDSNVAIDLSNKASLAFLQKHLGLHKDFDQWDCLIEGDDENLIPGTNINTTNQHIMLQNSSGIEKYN
M18AAP inhibitor – PfM18AAP inhibitors, malaria aminopeptidase, primary screen, biochemical, QFRET, recombinant enzyme. M18 aspartyl aminopeptidase (Plasmodium falciparum 3D7). H-Glu-NHMec fluorogenic cleavage. inhibition, % at 7.35 µM. hit rate 1.2% among 290,000;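 active = inhibition above the campaign mean inhibition over all tested compounds plus 3 SD, cut at about 28% in these data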;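 note: 0% = plate median of test compound wells and 100% = 2 mM ZnCl2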
DSG3 Ab inh – inhibitors of pemphigus antibody binding to DSG3, primary screen, biochemical, bead-based, flow cytometry, scFv-GFP. binding (percent of control), % at 10 µM. DSG3-coupled beads, scFv-anti-DSG3-GFP binding; stronger effect = lower value. hit rate 0.48% among 310,000;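 active = binding more than 3 SD below its plate's average and above zero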
PAFAH2 FP inh – PAFAH2 enzyme inhibitors, primary screen, biochemical, fluorescence polarization, human | AID 492956, 2010 | recombinant PAFAH2, FP-rhodamine activity probe | Platelet-activating factor acetylhydrolase 2, cytoplasmic (Homo sapiens), Q99487 | inhibition, % at 3.39 µM | hit rate 0.99% among 340,000;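 active = inhibition above the mean over all tested compounds plus 3 SD, cut at about 30% in these data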;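 note: inhibitors block probe labeling of enzyme so polarization drops; 0% = enzyme with DMSO and 100% = wells lacking PAFAH2 protein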
PAFAH2 confirm – PAFAH2 enzyme inhibitors, confirmation, biochemical, fluorescence polarization, human. shares compounds with PAFAH2 FP inh. recombinant PAFAH2, FP-rhodamine activity probe. inhibition, % at 3.39 µM. hit rate 65% among 2,300. AID 493030, 2011;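 active = mean inhibition over three repeats above a set limit taken from the earlier primary screen, cut at about 30% in these data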;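 note: inhibitor blocks binding of rhodamine activity probe so polarization falls; 0% = enzyme with DMSO and 100% = wells lacking PAFAH2 protein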
Starred values were filed as active, the others as inactive; u = inconclusive; x = no result shown.

SMILES | PAFAH1B3 inh | PAFAH1B2 FP inh | pPAFAH FP inh | M18AAP inhibitor | DSG3 Ab inh | PAFAH2 FP inh | PAFAH2 confirm
O=C(OCc1nnc(-c2ccccc2)o1)c1ccc2c(c1)OCCO2 | -0.7 | -1.3 | 9.9 | 2.2 | 110.7 | 75.5* | 60.2*
COc1ccc(C(=O)O/N=C(\N)Cc2ccc(Cl)c(Cl)c2)cc1OC | -3.1 | -6.1 | 8.9 | 2.3 | 99.1 | 90.3* | 81.6*
CCS(=O)(=O)c1ccc(OC)c(N=Nc2ccc(O)c3ncccc23)c1 | 1.7 | 7.2 | 17.1 | 4.3 | 96.7 | -3.7 | x
Cc1noc(C)c1COc1ccc(C(=O)OCC(=O)Nc2ccc3c(c2)OCO3)cc1 | 3.3 | 0.1 | 15.4 | 1.1 | 107.5 | 79.9* | 86.5*
COc1ccccc1/C=N/OC(=O)c1ccc(F)cc1 | 5.0 | 7.2 | 5.1 | 1.8 | x | 77.3* | 64.0*
O=C1CCCC/C=C\C[C@H](CC(=O)N(CCO)Cc2ccccc2)C(=O)N[C@@H](c2ccccc2)CO1 | 6.5 | 3.6 | 5.6 | x | 100.5 | 48.2* | 32.6*
Cc1cccc(NC(=O)C(=O)C2C(=O)Nc3ccccc32)c1 (configuration not stated) | 0.9 | 7.2 | -1.9 | 4.3 | 101.7 | 36.2* | 29.4
COc1ccccc1C(=O)NCCC(=O)NCCOc1ccc(C)cc1 | x | x | x | x | 97.9 | x | x
Clc1ccc2nc(C(Cl)(Cl)Cl)[nH]c2c1 | x | x | x | x | 102.1 | x | x
O=c1c2c(nc3nc(COc4ccccc4)[nH]n13)CCC2 | -1.0 | 3.1 | 4.7 | -7.3 | 108.0 | 61.4* | 55.8*
COc1ccc(C(=O)O/N=C(\C)c2nccs2)cc1 | 1.7 | -0.9 | 2.3 | -11.9 | 106.3 | 67.0* | 59.6*
Cc1ccc(S(=O)(=O)N(C)C)cc1NC(=O)CN1C(=O)NC(Cc2c[nH]c3ccccc23)C1=O (configuration not stated) | -2.0 | 7.8 | 1.4 | -7.3 | 90.0 | -1.6 | x
Cc1ccc(N=C2NC(=O)/C(=C/c3cccnc3)S2)cc1C | -0.5 | 3.6 | 5.3 | -10.6 | 102.5 | 31.9* | 23.4
CCN(CC)S(=O)(=O)c1ccc(/C=C/C(=O)OCC(=O)NCc2ccc3c(c2)OCO3)cc1 | 4.4 | 3.7 | 13.5 | 5.5 | 103.4 | 47.9* | 30.1*
COc1cccc(/C=C/C(=O)OCC(=O)NCc2ccc3c(c2)OCO3)c1 | 6.2 | 3.8 | 2.2 | x | x | 35.2* | 16.8
CCCc1nc2nc(C)c(NS(=O)(=O)c3ccc(C(C)(C)C)cc3)c(=O)n2[nH]1 | 8.9 | 8.6 | 4.3 | -0.9 | 95.9 | 9.3 | x
CC(=O)N1CCN(C(=O)c2cccc(S(=O)(=O)N3CCOCC3)c2)CC1 | -1.6 | 2.8 | x | x | 105.1 | -1.4 | x
O=C1C(Cl)=C(Nc2ccccc2O)C(=O)N1CCc1ccccc1 | -13.8 | 6.2 | 18.9 | 14.6 | 118.2 | 44.1* | 37.0*
CCCCNC(=S)NNC(=O)c1c(Cl)c(C)nn1C | 10.1 | 1.6 | 7.1 | -0.8 | x | 5.0 | x
O=C(COC(=O)/C=C/c1cccs1)Nc1cccc(S(=O)(=O)N2CCCC2)c1 | 11.1 | 1.3 | 4.7 | -0.5 | 93.5 | 64.3* | 57.2*
CCOc1ccccc1C(=O)OCC(=O)NCC1CCCCC1 | 8.9 | -1.3 | 12.8 | x | 100.6 | 44.3* | 48.1*
Cc1ccc(C(=O)OCC(=O)NCc2cccs2)cc1C | -2.0 | 2.9 | 7.3 | 0.1 | 74.2 | 54.3* | 50.9*
COc1ccc(NC(=O)COC(=O)C2CCCCC2)c([N+](=O)[O-])c1 | 1.0 | 4.2 | 5.9 | -1.4 | 96.4 | 29.7* | 20.2
CN(C)c1ccc(C(=O)OCc2ccc(Br)cc2)cc1 | -1.7 | 12.3 | 9.5 | -5.7 | 100.2 | 34.2* | 35.1*
Cc1ccc(C2C(C#N)=C(N)Oc3n[nH]c(-c4cccs4)c32)cc1 (configuration not stated) | 4.2 | 9.2 | 3.6 | 8.9 | 99.2 | 11.8 | x
SMILES | PAFAH1B3 inh | PAFAH1B2 FP inh | pPAFAH FP inh | M18AAP inhibitor | DSG3 Ab inh | PAFAH2 FP inh | PAFAH2 confirm
S=C(Nc1ccccc1)N1CCOCCOCCN(C(=S)Nc2ccccc2)CCOCCOCC1 | -3.8 | -3.5 | 5.2 | -9.4 | 112.6 | -2.1 | x
CCc1ccc(C2CC(=O)N3CN(c4ccccc4)CSC3=C2C#N)cc1 (configuration not stated) | 2.8 | 5.2 | 19.6 | 24.3 | 85.4 | -3.9 | x
O=C(CSc1nnc(-c2ccccc2)n1C1CCCCC1)N1CCCC1 | 8.4 | 10.8 | 5.9 | -2.9 | 96.6 | 6.6 | x
O=C(CCC(=O)Nc1cccnc1)Nc1cccnc1 | 12.8 | 4.6 | 2.8 | x | x | 1.2 | x
Cc1ccc(C)c(NC(=O)COC(=O)c2ccc3c(c2)OCCO3)c1 | 5.7 | 1.4 | 1.3 | x | 97.0 | 52.7* | 60.7*
CC(C)c1cc(C(=O)OCC(=O)N2CCN(C(=O)c3ccco3)CC2)c(O)c(C(C)C)c1 | 10.1 | 8.2 | 6.7 | -14.4 | u | -2.7 | x
O=C(CCNS(=O)(=O)c1ccccc1)N1CCN(c2ccccc2F)CC1 | -3.8 | -6.2 | 6.5 | -8.8 | 111.9 | -2.2 | x
CCOC(=O)c1cc(-c2ccccc2)sc1NC(=O)CSc1nncs1 | 12.0 | 2.1 | 24.5 | -4.7 | x | -6.5 | x
C=CCn1c(C)cc(C(=O)COC(=O)c2ccc(N)c([N+](=O)[O-])c2)c1C | -1.4 | 3.2 | 6.2 | 0.4 | 109.1 | 81.3* | 79.8*
O=c1oc(CCCO)cc2ccc(C#Cc3ccsc3)cc12 | 5.3 | 3.3 | 1.5 | x | 97.0 | 1.2 | x
S=C(NCCCN1CCOCC1)Nc1ccc(N2CCOCC2)cc1 | 11.5 | 9.6 | 6.2 | 2.5 | 104.8 | 42.4* | 3.9
CC(C)NC(=O)Nc1ccc2c(c1)C(=O)N([C@H](C)CO)C[C@H](C)[C@@H](CN(C)Cc1ccc(C(F)(F)F)cc1)OCCCC[C@H](C)O2 | x | x | x | x | 94.4 | x | x
CCn1c(SCC(=O)N(C)c2c(N)n(Cc3ccccc3)c(=O)[nH]c2=O)nnc1-c1cccs1 | x | x | x | x | 100.0 | x | x
COc1ccccc1NC(=O)COC(=O)c1cc2c(s1)CCC2 | 0.6 | 0.6 | x | x | 101.8 | 54.4* | 38.5*
Cc1nc2ccc(NC(=O)c3ccccc3)cc2c(=O)n1Cc1ccc(F)cc1 | x | x | x | x | 101.4 | x | x
COc1ccccc1CNC(=O)COC(=O)c1ccc(C)s1 | 3.4 | 4.4 | 20.7 | x | 85.2 | 75.4* | 61.6*
Cc1c(C(=O)OCC(=O)Nc2ccc3c(c2)OCO3)cccc1[N+](=O)[O-] | -3.9 | 5.8 | 3.6 | 3.8 | 94.4 | 72.0* | 64.5*
O=C(COC(=O)c1ccccc1Cl)NCCC1=CCCCC1 | 7.9 | 1.9 | 18.1 | -2.0 | 98.7 | 16.5 | x
CNC(=O)C1CCN(S(=O)(=O)c2c(C)noc2/C=C/c2ccc(OC)cc2)CC1 | 4.4 | -1.4 | 3.8 | -3.8 | 94.1 | 6.2 | x
